Assay results reported in the supplement of paper PMC6555819.

Experiments:
Assay in all cases: PBM binding z-score (relative to random genomic background probes); higher = stronger binding; sequences stand for … in GC…GCGATTGACAGCGTAGAATGAAGG
[1] = test system: FXR:RXRa (NR concentration 270 nM, RXRa partner concentration 90 nM)
Outline: (§1)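 Scanned fluorescence from custom Agilent 4×180K protein-binding microarrays was regression-normalized. Binding z-scores use random background probes as reference. Ligand-free nuclear receptor dimers were incubated on the arrays for 1 h and detected with antibodies against each partner (one per run).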

[2] = test system: LXRa:RXRa (NR concentration 270 nM, RXRa partner concentration 90 nM)
Outline: as §1

[3] = test system: LXRa homodimer (NR concentration 270 nM)
Outline: as §1

[4] = test system: LXRb:RXRa (NR concentration 270 nM, RXRa partner concentration 90 nM)
Outline: as §1

[5] = test system: LXRb homodimer (NR concentration 270 nM)
Outline: as §1

[6] = test system: PPARa:RXRa (NR concentration 270 nM, RXRa partner concentration 90 nM)
Outline: as §1

[7] = test system: PPARg:RXRa (NR concentration 180 nM, RXRa partner concentration 90 nM)
Outline: as §1

[8] = test system: PPARg:RXRa 270nM:90nM, anti-RXR (NR concentration 270 nM, RXRa partner concentration 90 nM)
Outline: as §1

[9] = test system: PPARg:RXRa 30nM:10nM, anti-RXR (NR concentration 30 nM, RXRa partner concentration 10 nM)
Outline: as §1

[10] = test system: PPARg:RXRa 90nM:30nM, anti-RXR (NR concentration 90 nM, RXRa partner concentration 30 nM)
Outline: as §1

[11] = test system: PPARg:RXRa DBDmut IVT, anti-RXR (DBD mutation: RXRa K156A/R161A, NR concentration 270 nM, RXRa partner concentration 90 nM)
Outline: as §1

[12] = test system: PPARg:RXRa IVT, anti-PPARg (NR concentration 270 nM, RXRa partner concentration 90 nM)
Outline: as §1

[13] = test system: PPARg DBDmut:RXRa IVT, anti-PPARg (DBD mutation: PPARg1 K132A/R137A, NR concentration 270 nM, RXRa partner concentration 90 nM)
Outline: as §1

[14] = test system: PPARg DBDmut IVT, anti-PPARg (DBD mutation: PPARg1 K132A/R137A, NR concentration 270 nM)
Outline: as §1

[15] = test system: PPARg homodimer (NR concentration 180 nM)
Outline: as §1

[16] = test system: PXR:RXRa (NR concentration 270 nM, RXRa partner concentration 90 nM)
Outline: as §1

[17] = test system: PXR homodimer (NR concentration 270 nM)
Outline: as §1

[18] = test system: RARa:RXR (NR concentration 270 nM, RXRa partner concentration 90 nM)
Outline: as §1

[19] = test system: RARa homodimer (NR concentration 270 nM)
Outline: as §1

[20] = test system: RARb:RXRa (NR concentration 270 nM, RXRa partner concentration 90 nM)
Outline: as §1

Sequence	PBM binding z-score [1]	PBM binding z-score [2]	PBM binding z-score [3]	PBM binding z-score [4]	PBM binding z-score [5]	PBM binding z-score [6]	PBM binding z-score [7]	PBM binding z-score [8]	PBM binding z-score [9]	PBM binding z-score [10]	PBM binding z-score [11]	PBM binding z-score [12]	PBM binding z-score [13]	PBM binding z-score [14]	PBM binding z-score [15]	PBM binding z-score [16]	PBM binding z-score [17]	PBM binding z-score [18]	PBM binding z-score [19]	PBM binding z-score [20]
CGAACTAGGTCATAACAGGACAGTGAAGGATGAT	3.19	4.15	0.43	1.95	0.0725	4.26	6.94	6.14	3.52	5.3	7.75	8.05	5.21	4.58	2.38	2.04	0.386	2.3	0.47	3.38
ATACCAAGGTGATCATGAGGTCGTTGATACTAAC	1.75	1.61	0.874	1.38	-0.0501	1.89	0.785	0.728	0.266	0.604	0.474	1.5	0.599	0.991	0.68	3.42	1.96	2.22	0.136	1.49
CAAACTAGGTCCCCGGAAGGTCAAAGTCCGCATG	2.38	3.13	2.88	2.9	0.475	3.7	2.01	2.86	0.494	1.63	4	4.13	0.31	0.647	3.1	3.72	1.36	3.99	0.686	3.24
GTACCAAGGTGAATAGGTCGTTGAAGAGTAGGCG	1.03	0.815	0.077	0.828	-0.492	2.34	1.56	2.06	0.379	1.17	1.8	2.92	0.0444	-0.34	1.08	1.12	0.219	1.79	0.784	1.94
TAGCCTAGGTCATGAGGGCCAGTATAGTGTCGGC	3.91	3.07	0.189	1.73	-0.262	3.69	2.94	2.69	0.483	1.94	2.17	3.05	0.44	-0.29	0.909	1.6	-0.521	2.56	-0.556	3.8
CCAGACAGGTGAGAGGTAACTCAGTCTGGTACGC	-0.0103	0.206	-0.48	0.237	-0.589	1.97	2.93	4.15	1.95	3.82	1.59	1.87	-0.562	-0.501	0.989	-0.00466	-0.224	0.194	0.0236	0.78
CCTACTGGGCCACGAAAGGTCATTGAATCAGTGA	3.69	5.1	4.09	4.26	0.492	4.68	4.56	5.1	2.28	4.03	5.88	5.52	0.0728	-0.421	2.53	5.09	1.26	5.07	0.674	4.03
ATGGAAAGGTCGAGGTGAGTATAGAGAAAGGGAA	4.15	3.47	0.547	2.81	0.956	4.69	3.21	4.02	1.44	2.83	0.536	2.48	1.74	0.527	1.67	2.55	1.05	3.1	1.32	4.07
CGAACTAGGTCATTGACAGGCCAGTGAATAGTAA	4.02	2.69	-0.0414	1.9	-0.365	4.67	7.02	6.4	3.9	5.91	8.3	7.98	0.866	1.34	1.29	1.34	-0.173	2.06	-0.0851	3.64
ATCTCTAGGCAACAAGTTCAGTGAAAGAGAGGAC	0.0391	0.175	-0.0655	0.139	0.432	0.498	0.668	1.15	0.633	1.09	0.952	0.456	0.856	0.154	0.297	0.875	1.52	0.335	0.376	1.32
GCGTGTAGATCAAGGTTAAGAAAGACTAAGCTAA	0.359	0.939	-0.369	0.539	-0.757	1.28	0.0821	0.373	-0.0969	0.289	-0.0954	0.359	-0.293	-0.542	0.178	0.409	0.176	1.16	-0.389	0.791
ACTAGCAAGCCAAGTTTGGGTCACTCAAACAAAG	-0.12	-0.258	-0.55	0.443	-0.728	0.909	-0.253	0.132	-0.505	-0.56	-0.834	0.332	-1.3	-0.652	-0.225	0.253	-0.636	0.968	-0.901	0.801
GCGACTGGGGCAAAGCAGGTTACCATGAGGTTGG	0.529	0.0146	-0.506	0.0618	-0.859	1.1	1.18	1.05	-0.313	0.335	4.46	3.79	-0.666	-1.4	0.0533	0.378	-0.61	0.383	-0.939	0.981
AGTCAAAGTTCAGGACGAGGCAACGTAAAGCACG	3.7	3.55	1.2	1.5	-0.0334	3.22	4.51	4.56	1.57	3.42	-0.129	1.26	0.256	0.437	1.12	1.94	0.989	1.89	0.997	4.37
CCTAGCAGGCCCATCTGGGTCACTCAAGGCTTGA	0.338	0.486	-0.426	0.484	-1.16	1.7	0.158	0.743	-0.909	-0.217	0.547	2.42	-1.01	-1.83	0.0647	0.362	-0.496	1.21	-0.257	0.978
CGAACTAGGTCAGAACAGGACAGTAAAGGATGAT	1.48	0.875	-0.0273	0.738	-0.326	3.33	5.37	4.63	1.83	3.65	7.08	7.22	1.86	1.17	1.1	1.02	0.0829	1.26	0.18	2.92
TATACAGGGTCAAAGGCCACAGTACGAATGTCGA	7.15	6.26	2.88	5.26	2.68	6.52	9.43	8.36	7.28	8.74	2.84	5.48	3.56	1.95	3.1	4.85	0.619	7.09	1.53	4.45
CCTACTGGGCGATCAGGTCATTGATATCAACGTT	0.953	0.548	0.541	0.798	-0.539	1.44	0.524	1.26	0.0672	0.741	1.18	1.66	-0.36	-0.403	0.86	1.29	0.227	1.47	0.157	1.6
TCTTGTAGATCAAGAAGGTTAAGAAAGCCTGAGT	0.542	0.704	-0.24	0.833	-0.584	1.44	-0.11	1.65	2.96	2.31	1.65	0.53	-0.357	0.523	0.323	0.858	0.332	0.941	0.353	0.732
CGTCAAAGTTAAACTAAGGTAACGTAAAGCACGC	0.945	1.15	0.57	0.346	0.169	0.868	0.628	0.688	0.0889	0.292	0.269	0.719	0.529	0.672	0.0557	0.525	0.364	1.08	0.284	0.845
TGAATGAGGTTAAAGATCAAGGAACGTGGCGTCG	3.35	2.61	-0.438	1.96	0.0283	4.79	6.53	6.53	5.25	6.93	1.88	3.3	0.538	0.468	0.301	2.23	-0.137	3.64	0.0967	2.11
CGTCCAAGGTCAAAGGGCAGTGAAGAGATGACGG	7.23	5.66	1	4.32	0.742	6.15	7.62	7.16	5.08	7.03	2.96	4.49	0.0203	0.196	2.9	4.98	1.24	6.27	1.01	5.36
ATATGTCGGTTAGCTGGGGTCATTCAGACTAGGC	3.68	4.3	2.96	4.36	1.24	4.39	1.86	2.65	0.599	1.75	1.3	2.25	0.889	0.777	1.85	5.49	3.48	5.05	0.853	2.62
TCATGTAGATCAACAGGAGGTTAAGAAAGATCGA	0.191	1.12	0.0437	0.814	-0.691	1.38	0.396	1.35	2.65	1.97	1.44	0.504	0.449	0.653	-0.00792	0.814	-0.17	1.3	0.399	0.499
CATACAGGGTCAGCTAGGCCAGCGTAGGGACGGC	4.29	2.94	-0.144	1.98	0.387	4.38	3.25	2.9	0.559	2.04	1.15	2.23	0.338	0.666	1.25	2.09	0.247	2.95	0.0243	4.03
AGAATGAGGTTATTAAGATCACGGAATTGCGGTC	1.57	1.78	0.215	1.57	0.0573	3.18	1.99	2.7	0.647	1.6	3.48	3.23	1.05	1.25	1.1	1.55	1.01	1.86	0.114	1.43
AATACAGGGTCATCGTAGGACAGAGTACGCACAG	7.26	6.53	2.99	4.91	1.66	5.73	6.66	6.04	3.07	4.95	2.91	4.34	1.42	1.38	2.54	4.92	0.871	4.82	0.937	4.22
GCTTACGGGTCAAAGGTTATAGGATGAATAGAAT	7.58	5.53	0.854	5.77	0.455	6.89	11.4	9.24	10	10.9	4.59	5.81	2.01	1.61	3.34	6.34	0.559	8.36	1.33	4.59
